Test results reported in PubChem BioAssay (EPA / NIEHS).
Values joined by “and” are separate entries in the source; they are usually repeats but may differ in a detail not shown here. Equal values may be shown once. Results filed as inconclusive are left out. The source holds several records for some structures; these can differ, active in one and inactive in another. Active and inactive are the calls of the source. The calls were made as follows, unless noted: active = hit-call score of the fitted dose curve at least 0.9, where 1 is the maximum; inactive = score below 0.9.

Assays:
[1] = CCTE_Shafer_MEA_dev_mutual_information_norm: CCTE's Neural Network Formation Assay for Mutual Information Normalization, Shafer Lab (AID 2284091)
Outline: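 Shared information across electrodes, tracked on days 5, 7, 9 and 12 of network development and collapsed as trapezoidal area under the curve. Rat cortical cultures were treated continuously from plating, with treatment renewed at feeds on DIV 5 and 9; DMSO baseline, negative-direction fit.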

[2] = CCTE_Shafer_MEA_dev_correlation_coefficient_mean: CCTE's Neural Network Formation Assay for Mean Correlation Coefficient, Shafer Lab (AID 2284093);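 also: well mean pairwise spike train correlation integrated as AUC over recording days 5 to 12; potency fitted for loss of correlation relative to DMSO vehicle wells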
Outline: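 Read-out: well-mean correlation coefficient of spike trains between electrode pairs, collapsed over four recording days as trapezoidal area-under-the-curve. Developing rat cortical neuron networks grown on MEAs received test chemical continuously from plating.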

[3] = BSK_BT_PBMCCytotoxicity: PBMC Cytotoxicity Assessment in the BioMAP Diversity Plus: BT Assay (AID 2284225); details: primary human B cells with PBMC;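 also: PBMC viability measured by Alamar Blue dye reduction fluorescence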
Outline: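 Viability by Alamar Blue reduction (6 h, ex/em 546/580 nm) after 90 h culture of SEB/TSST-1-activated PBMC (20 ng/mL each) given compound 1 h before activation. DMSO served as baseline for curve fitting.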

[4] = read-out: Secreted IgG (sIgG), gene 3500; assay: BSK_BT_sIgG: BioMAP Diversity Plus: BT Assay for Secreted IgG (sIgG) Biomarker Activity (AID 2284226); details: primary human B cells with PBMC
Outline: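 ELISA quantitation of secreted IgG from human B cells co-cultured with PBMC, sampled 24 h post-dosing. Values fitted relative to DMSO vehicle as baseline, positive fitting direction.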

[5] = BSK_BT_Bcell_Proliferation: Viability Assessment in the BioMAP Diversity Plus: BT Assay for B cell Proliferation (AID 2284227); details: primary human B cells with PBMC
Outline: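 SRB-based protein staining (0.1% SRB after 10% TCA fixation, 560 nm) quantifies proliferation in human B cells co-cultured with PBMC, 72 h post-dosing, with signal gain scored relative to DMSO negative control.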

[6] = read-out: Interleukin 17A (IL17A), IL17A (gene 3605); assay: BSK_BT_xIL17A: BioMAP Diversity Plus: BT Assay for Interleukin 17A (IL17A) Biomarker Activity (AID 2284229); details: primary human B cells with PBMC
Outline: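 B cells co-cultured with PBMC were exposed to test chemicals, and secreted IL-17A was quantified 24 h after dosing by Luminex xMAP bead immunoassay. Activity was fitted in the gain direction against DMSO as baseline.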

[7] = read-out: Tumor necrosis factor (Homo sapiens) (UniProt P01375); assay: BSK_BT_xTNFa: BioMAP Diversity Plus: BT Assay for Tumor necrosis factor alpha (TNF-alpha) Biomarker Activity (AID 2284230); details: primary human B cells with PBMC
Outline: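 Compounds were added to a B cell plus PBMC co-culture, and after 24 h secreted TNF-alpha was quantified with Luminex xMAP technology, with responses fitted upward from the DMSO control.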

[8] = read-out: Vascular cell adhesion molecule 1 (VCAM1), VCAM1 (gene 7412); assay: BSK_MyoF_VCAM1: BioMAP Diversity Plus: MyoF Assay for Vascular cell adhesion molecule 1 (VCAM1) Biomarker Activity (AID 2284231); details: primary human lung fibroblasts
Outline: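 Primary human lung fibroblasts were dosed with test chemical for 24 h, then cell-surface VCAM-1 was measured by ELISA. Activity was fitted in the positive direction against DMSO as negative control and baseline.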

[9] = read-out: Collagen I, COL1A1 (gene 1277); assay: BSK_MyoF_CollagenI: BioMAP Diversity Plus: MyoF Assay for Collagen I Biomarker Activity (AID 2284238); details: primary human lung fibroblasts
Outline: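 Human lung fibroblasts were exposed to test chemical for 24 h, then Collagen I was quantified by ELISA. Activity was fitted in the increasing direction against DMSO as the negative control and baseline.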

[10] = read-out: Collagen III, COL3A1 (gene 1281); assay: BSK_MyoF_CollagenIII: BioMAP Diversity Plus: MyoF Assay for Collagen III Biomarker Activity (AID 2284239); details: primary human lung fibroblasts
Outline: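 Human lung fibroblasts were dosed with chemicals and, 24 hours later, collagen III was measured by ELISA. Activity was fitted in the positive direction against the DMSO negative-control baseline.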

[11] = read-out: Interleukin 17F (IL17F), IL17F (gene 112744); assay: BSK_BT_xIL17F: BioMAP Diversity Plus: BT Assay for Interleukin 17F (IL17F) Biomarker Activity (AID 2284243); details: primary human B cells with PBMC
Outline: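 B cell/PBMC co-culture (human primary), 24 h compound exposure; sIL-17F by Luminex xMAP; gain-of-signal fit vs DMSO baseline.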

[12] = read-out: Actin alpha 1 (ACTA1), ACTA1 (gene 58); assay: BSK_MyoF_ACTA1: BioMAP Diversity Plus: MyoF Assay for Actin alpha 1 (ACTA1) Biomarker Activity (AID 2284244); details: primary human lung fibroblasts
Outline: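 alpha-SMA levels read by ELISA against DMSO baseline, 24 h post-dose, in primary human lung fibroblasts. Parallel cultures stained with 0.1% SRB after 10% TCA fixation (560 nm) to flag overt cytotoxicity.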

[13] = read-out: Interleukin 2 (IL2), IL2 (gene 3558); assay: BSK_BT_xIL2: BioMAP Diversity Plus: BT Assay for Interleukin 2 (IL2) Biomarker Activity (AID 2284245); details: primary human B cells with PBMC
Outline: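 Secreted IL-2 was read by Luminex xMAP from B cells co-cultured with PBMC (human primary) 24 h post-dosing; activity was analysed as gain of signal relative to DMSO vehicle.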

[14] = read-out: Basic fibroblast growth factor (bFGF), FGF2 (gene 2247); assay: BSK_MyoF_bFGF: BioMAP Diversity Plus: MyoF Assay for Basic fibroblast growth factor (bFGF) Biomarker Activity (AID 2284246); details: primary human lung fibroblasts
Outline: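 bFGF was measured by ELISA in primary human lung fibroblasts 24 h after chemical addition. Signal was analysed as positive-direction change relative to DMSO baseline.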

[15] = read-out: Monokine induced gamma interferon (MIG), CXCL9 (gene 4283); assay: BSK_KF3CT_MIG: BioMAP Diversity Plus: KF3CT Assay for Monokine induced gamma interferon (MIG) Biomarker Activity (AID 2284248); details: primary human keratinocytes with fibroblasts
Outline: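 Human keratinocyte plus foreskin fibroblast primary co-culture dosed with test chemical for 24 h; MIG level measured by ELISA and fitted in the positive direction against DMSO as baseline.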

[16] = read-out: Collagen IV, COL4A1 (gene 1282); assay: BSK_MyoF_CollagenIV: BioMAP Diversity Plus: MyoF Assay for Collagen IV Biomarker Activity (AID 2284247); details: primary human lung fibroblasts
Outline: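 Collagen IV quantified by ELISA in human lung fibroblast cultures 24 h after chemical treatment, with DMSO as baseline. Parallel SRB staining (0.1% SRB after TCA fixation, 560 nm) flags overt cytotoxicity.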

[17] = CCTE_Mundy_HCI_hNP1_Pro_ResponderAvgInten: CCTE's Proliferation Assay in human neuroprogenitor cells, Mundy Lab (AID 2284224; active = hit-call score of the fitted dose curve at least 0.9, where 1 is the maximum)
Outline: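 Proliferation was scored as BrdU labelling intensity in human neural progenitors derived from WA09 embryonic cells, measured 26.25 hours after chemical dosing. Activity was fitted relative to DMSO.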

[18] = CCTE_Mundy_HCI_hNP1_Casp3_7: CCTE's Caspase-Glo 3/7 Assay in human neuroprogenitor cells for Apoptosis, Mundy Lab (AID 2284240)
Outline: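 Apoptosis is scored by activated caspase-3/7 luminescence in WA09-derived neural progenitor cells, measured 26.5 h after chemical dosing. Values represent gain of signal relative to DMSO vehicle.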

[19] = CCTE_Mundy_HCI_hNP1_CellTiter: CCTE's Cell Titer-Glo 2 Assay in human neuroprogenitor cells for Viability, Mundy Lab (AID 2284241; active = hit-call score of the fitted dose curve at least 0.9, where 1 is the maximum)
Outline: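 Human neural progenitor cells (hNP1, WA09-derived) were plated on poly-L-ornithine/laminin and grown 40 to 44 hours at 37 °C, 5% CO2 before chemical addition. Twenty-four hours later, ATP was measured by CellTiter-Glo luminescence; loss of signal versus DMSO indicates reduced viability.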

Measured: AC50

Sequence of Tumor necrosis factor (Homo sapiens) (P01375 whole entry, looked up): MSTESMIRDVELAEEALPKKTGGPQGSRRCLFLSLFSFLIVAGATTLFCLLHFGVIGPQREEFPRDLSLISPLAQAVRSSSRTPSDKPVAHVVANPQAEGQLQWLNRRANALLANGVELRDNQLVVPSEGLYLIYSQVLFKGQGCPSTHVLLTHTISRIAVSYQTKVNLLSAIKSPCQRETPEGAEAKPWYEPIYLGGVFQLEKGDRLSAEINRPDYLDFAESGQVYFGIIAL

C=CC(=O)OCCC(F)(F)C(F)(F)C(F)(F)C(F)(F)F
inactive: [1] | [8] | [9] | [10] | [12] | [14] | [15]
active: [2] 15 µM | [3] 37.8 µM and 25.8 µM | [4] 36.7 µM and 44.9 µM | [5] 45.3 µM and 46.6 µM | [6] 33.5 µM and 10.7 µM | [7] 38.4 µM and 30 µM | [8] 21 µM | [11] 20.1 µM and 14.3 µM | [13] 46.6 µM and 48 µM

C=CC(=O)OCC(F)(F)C(F)(F)C(F)(F)C(F)(F)C(F)(F)C(F)(F)C(F)(F)C(F)F
active: [3] 32.5 µM and 22.7 µM | [4] 46.2 µM | [5] 44.8 µM and 30 µM | [6] 30 µM and 27.2 µM | [7] 35.1 µM and 6.23 µM | [8] 27.2 µM and 37.2 µM | [11] 18.8 µM | [12] 30 µM and 19.5 µM | [13] 44.5 µM
inactive: [4] | [9] | [10] | [13] | [14] | [16] | [15]

OCCCC(F)(F)C(F)(F)C(F)(F)C(F)(F)C(F)(F)C(F)(F)C(F)(F)C(F)(F)F
inactive: [17] | [18] | [19]
active: [3] 46.4 µM and 23.2 µM | [4] 45.9 µM and 44.5 µM | [5] 43.8 µM and 31.8 µM | [6] 22.9 µM and 21.7 µM | [7] 37.1 µM and 37 µM | [8] 12.8 µM and 9.88 µM | [9] 13 µM and 10.9 µM | [10] 13.5 µM and 12.2 µM | [11] 22.4 µM and 19.1 µM | [12] 10.3 µM and 10.6 µM | [13] 43.4 µM and 46.9 µM | [14] 10.1 µM and 9.64 µM | [15] 14.8 µM and 15.3 µM
